Activity calls are given as the source filed them.
What was measured:
[1] = tested on: Plasmodium falciparum Sir2 (PF13_0152, Sir2A); test: Plasmodium falciparum Sir2A binding compounds – biochemical, small-molecule microarray, 635 nm fluorescence, primary screen (AID 1098); conditions: fluorescence 635 nm, higher = more signal;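 further: score merges spot fluorescence intensity with its signal-to-noise ratio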
[2] = probe aDKK1 binding to arrayed compounds – biochemical, biotinylated probe, 635/667 nm fluorescence, primary screen (AID 1099); conditions: small-molecule microarray, higher = more signal;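 further: score merges 667nm spot fluorescence with signal to noise across triplicate slides; reference of the scale not given here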
[3] = probe aCHRDL2 binding to arrayed compounds – biochemical, biotinylated probe, 635/667 nm fluorescence, primary screen (AID 1100); conditions: small-molecule microarray, higher = more signal
[4] = change in splice reporter luminescence, either direction, cell-based, HEK293, spliceosome inhibition project, primary screen (AID 1101); conditions: HEK293 splicing luciferase reporter, 24 h, higher = more signal, called active from +8 up or from −8 down;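 further: HEK293 cells carrying a splicing-competent luciferase reporter gene; test concentration not given here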
[5] = target: Fibroblast growth factor 10 (Homo sapiens) (UniProt O15520); test: compounds binding fibroblast growth factor 10 – biochemical, small-molecule microarray, 635 nm fluorescence, primary screen (AID 1102); conditions: FGF10 binding, fluorescence 635 nm, higher = more signal
[6] = tested on: glycogen synthase kinase-3 (GSK3A per assay name; protocol says GSK3B); test: compounds binding glycogen synthase kinase-3 – biochemical, small-molecule microarray, 635 nm fluorescence, GSK3A, primary screen (AID 1103); conditions: fluorescence 635 nm, higher = more signal; further: the record names both GSK3A and GSK3B
[7] = target: Epidermal growth factor receptor (Homo sapiens) (UniProt P00533); test: compounds binding epidermal growth factor receptor – biochemical, small-molecule microarray, 635 nm fluorescence, primary screen (AID 1104); conditions: EGFR binding, higher = more signal;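 further: score merges 667 nm emission intensity with spot signal to noise over triplicate slides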
[8] = target: Follistatin-related protein 3 (Homo sapiens) (UniProt O95633); test: compounds binding follistatin-related protein 3 – biochemical, small-molecule microarray, 635 nm fluorescence, primary screen (AID 1105); conditions: FSTL3 binding, higher = more signal;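 further: score merges emission near 667 nm and signal to noise per printed spot across three slides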
[9] = target: Dickkopf-related protein 1 (Homo sapiens) (UniProt O94907); test: small molecules binding DKK1 protein – biochemical, small-molecule microarray, 635 nm fluorescence scan, primary screen (AID 1106); conditions: higher = more signal;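 further: score merges emission near 667 nm with signal to noise over three replicate slides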
[10] = tested on: Inhibin beta A chain (activin A); test: small molecules binding activin A – biochemical, small-molecule microarray, 635 nm fluorescence scan, primary screen (AID 1107); conditions: INHBA, higher = more signal;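 further: mouse activin A protein probed at 4.33 µg/mL on printed slides; score merges bound-protein fluorescence near 667 nm with spot signal-to-noise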

Chain of Epidermal growth factor receptor (Homo sapiens) (P00533 whole entry, looked up): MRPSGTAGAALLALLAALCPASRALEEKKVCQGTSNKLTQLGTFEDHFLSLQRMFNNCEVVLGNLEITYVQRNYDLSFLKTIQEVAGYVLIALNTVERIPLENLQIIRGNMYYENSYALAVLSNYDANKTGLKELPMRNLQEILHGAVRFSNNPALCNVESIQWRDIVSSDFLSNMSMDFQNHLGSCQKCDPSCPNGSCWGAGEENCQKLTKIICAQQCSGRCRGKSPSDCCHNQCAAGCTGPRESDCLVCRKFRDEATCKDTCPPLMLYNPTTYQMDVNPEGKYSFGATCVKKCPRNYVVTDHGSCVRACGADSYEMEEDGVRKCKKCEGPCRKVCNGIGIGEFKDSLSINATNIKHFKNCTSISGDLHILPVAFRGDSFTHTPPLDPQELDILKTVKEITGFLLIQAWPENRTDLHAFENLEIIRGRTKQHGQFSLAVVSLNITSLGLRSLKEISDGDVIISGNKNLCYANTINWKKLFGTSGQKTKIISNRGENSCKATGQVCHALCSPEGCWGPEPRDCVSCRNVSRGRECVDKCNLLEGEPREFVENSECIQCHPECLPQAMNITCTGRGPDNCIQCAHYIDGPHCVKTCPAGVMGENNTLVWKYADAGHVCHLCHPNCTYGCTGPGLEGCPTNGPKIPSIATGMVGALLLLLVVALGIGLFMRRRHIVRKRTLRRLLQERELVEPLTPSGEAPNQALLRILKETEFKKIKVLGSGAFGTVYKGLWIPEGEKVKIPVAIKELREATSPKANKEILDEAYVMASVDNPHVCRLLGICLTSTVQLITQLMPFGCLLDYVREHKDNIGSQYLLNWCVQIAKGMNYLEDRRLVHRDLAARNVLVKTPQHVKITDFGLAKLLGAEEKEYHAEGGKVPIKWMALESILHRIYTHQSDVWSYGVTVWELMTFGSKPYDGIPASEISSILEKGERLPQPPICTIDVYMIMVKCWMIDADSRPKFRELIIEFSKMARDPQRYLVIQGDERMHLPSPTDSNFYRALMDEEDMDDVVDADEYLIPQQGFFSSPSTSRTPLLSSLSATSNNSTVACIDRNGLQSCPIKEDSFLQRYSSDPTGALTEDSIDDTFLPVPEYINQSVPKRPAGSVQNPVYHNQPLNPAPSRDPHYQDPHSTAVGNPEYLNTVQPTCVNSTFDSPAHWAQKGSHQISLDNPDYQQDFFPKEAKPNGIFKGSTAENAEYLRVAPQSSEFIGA
Chain of Follistatin-related protein 3 (Homo sapiens) (O95633 whole entry, looked up): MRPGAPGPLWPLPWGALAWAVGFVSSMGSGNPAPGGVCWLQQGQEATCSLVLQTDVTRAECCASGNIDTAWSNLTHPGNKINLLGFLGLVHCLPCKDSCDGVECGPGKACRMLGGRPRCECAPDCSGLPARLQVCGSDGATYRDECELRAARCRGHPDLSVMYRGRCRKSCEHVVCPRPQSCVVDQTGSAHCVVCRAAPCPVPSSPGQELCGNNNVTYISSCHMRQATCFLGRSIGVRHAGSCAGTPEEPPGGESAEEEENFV
Chain of Dickkopf-related protein 1 (Homo sapiens) (O94907 whole entry, looked up): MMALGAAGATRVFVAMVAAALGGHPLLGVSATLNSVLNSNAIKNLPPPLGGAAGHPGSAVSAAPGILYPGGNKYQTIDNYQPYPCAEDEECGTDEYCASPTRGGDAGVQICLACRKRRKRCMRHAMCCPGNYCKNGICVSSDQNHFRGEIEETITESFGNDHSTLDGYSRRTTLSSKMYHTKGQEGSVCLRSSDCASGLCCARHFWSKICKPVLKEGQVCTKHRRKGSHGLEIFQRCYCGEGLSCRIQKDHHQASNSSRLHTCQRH
Chain of Fibroblast growth factor 10 (Homo sapiens) (O15520 whole entry, looked up): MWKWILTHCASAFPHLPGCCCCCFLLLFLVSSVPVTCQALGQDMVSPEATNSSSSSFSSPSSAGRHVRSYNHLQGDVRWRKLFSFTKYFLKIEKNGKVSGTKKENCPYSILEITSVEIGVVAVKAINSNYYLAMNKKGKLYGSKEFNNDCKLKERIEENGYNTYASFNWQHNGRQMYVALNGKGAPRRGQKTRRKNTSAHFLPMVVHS

Structure (SMILES) | composite z-score [1] | composite z-score [2] | composite z-score [3] | z-score [4] | composite z-score [5] | composite z-score [6] | composite z-score [7] | composite z-score [8] | composite z-score [9] | composite z-score [10]
CC1CC/C=C\[C@H]2OC34C=CCN(Cc5ccccc5)C(=O)[C@H]3N(CCCCCO)C(=O)[C@@H]4C2C(=O)O1 (stereo not given in full) | -0.0545 | -0.425 | 0.144 | 0.537 (inactive) | -0.423 | -1.42 | -0.713 | -1.19 | -0.892 | -0.0407
O=C(CS)NCCCCCCNC(=O)[C@H]1C[C@H]2C(=O)NCC(=O)N2[C@H]1c1ccc(O)cc1 | 0.576 | -0.213 | 0.694 | -0.295 (inactive) | -0.175 | -0.607 | -0.606 | -0.46 | 0.22 | -0.58
CC(C)NC(=O)[C@@H]1c2ccccc2C(=O)N(Cc2ccccc2)[C@H]1c1ccc(CO)cc1 | 1.62 | 0.652 | 1.11 | 0.00875 (inactive) | 0.462 | 0.263 | -1.41 | -0.942 | -1.05 | -0.212
[N-]=[N+]=NCc1ccccc1C[C@@]1(C(=O)N2CCOCC2)N=C(c2ccc(OCCCO)cc2)O[C@@H]1c1ccccc1CN=[N+]=[N-] | 1.63 | 1.22 | 1.37 | -0.429 (inactive) | 1.46 | 0.965 | 0.422 | 0.656 | -0.0757 | 0.811
CC(C)(C)OC(=O)CC[C@@]1(C(=O)NCCN2CCOCC2)N=C(c2ccc(OCCCO)cc2)O[C@@H]1c1ccccc1 | 1.48 | 1.06 | 1.11 | -1.16 (inactive) | 1.01 | 0.896 | 0.335 | 1.05 | 0.126 | 0.767
CN(C)C(=O)[C@]1(CCC(=O)OC(C)(C)C)N=C(c2ccc(OCCCO)cc2)O[C@@H]1c1ccccc1N=[N+]=[N-] | 1.44 | 0.533 | 0.863 | -0.194 (inactive) | 1.25 | 1.33 | 0.17 | 0.644 | -0.394 | 0.252
CCCCCN1CC=CC23O[C@@H]4/C=C\CCCOC(=O)C4[C@H]2C(=O)N(CCCCCCO)[C@@H]3C1=O (stereo not given in full) | 1.43 | -0.231 | 0.139 | -3.07 (inactive) | -0.894 | 0.233 | -0.0633 | -0.0242 | -1.22 | 1.26
COc1ccc(C(=O)Nc2cccc(CN3C(=O)[C@]4(O[C@H](CC(=O)N5CCC[C@H]5CO)[C@@H]([Si](C)(C)c5ccc(OC)cc5)[C@@H]4C)c4ccccc43)c2)cc1 | 1.27 | -0.202 | -0.067 | -0.0342 (inactive) | 0.703 | 1.12 | 0.317 | 0.737 | 0.65 | -0.0762
N#Cc1ccc(NN2C(C(O)C3CCCCC3)C=CC3C(=O)N(c4ccccc4)C(=O)C32)cc1 (stereo not given) | 0.908 | 0.458 | 0.811 | 1.23 (inactive) | 1.09 | 1.3 | -0.0355 | 1.28 | -0.547 | 0.249
CN(C)C(=O)[C@@]1(CCC(=O)OC(C)(C)C)N=C(c2ccc(OCCCO)cc2)O[C@H]1c1ccccc1 | 1.75 | 0.559 | 0.401 | -0.919 (inactive) | 0.0744 | 0.556 | -0.58 | -0.725 | -0.887 | 0.366
CCCN1C(=O)[C@@]2(CCC(=O)OC(C)(C)C)N=C(c3ccc(OCCCO)cc3)O[C@H]2c2ccccc21 | 0.902 | -0.243 | 0.713 | 0.478 (inactive) | 0.9 | 1.22 | 0.246 | 0.874 | 0.242 | 1.03
COC(=O)[C@@]1(Cc2ccccc2)[C@H]2c3cc(C(=O)N(C)C)n(Cc4c(-c5ccccc5)noc4C)c3C[C@H]2CN1C(=O)c1ccccc1 | 0.609 | 0.898 | 1.18 | 0.762 (inactive) | 0.377 | 0.638 | 0.144 | 0.0261 | -0.0672 | 1.22
O=C1OCCC=C[C@H]2OC34C=CCN(c5ccc6ccccc6c5)C(=O)[C@H]3N(CCCCCO)C(=O)[C@@H]4C12 (stereo not given in full) | 1.8 | 0.0672 | 0.597 | -0.606 (inactive) | -0.408 | -0.224 | -0.162 | -0.662 | -0.731 | 0.218
O=C1O[C@H](c2ccccc2)[C@H](c2ccccc2)N2[C@H]1[C@@H](C(=O)Nc1nc3ccccc3s1)[C@]1(C(=O)Nc3ccccc31)[C@H]2c1ccc(O)cc1 | 1.57 | -0.0334 | 0.126 | -0.449 (inactive) | 0.939 | 1.08 | 0.598 | 1.31 | 1.11 | 0.435
CCCC[C@@H]1C[C@H]1[C@@H](NC(=O)c1ccc(-c2ccccc2)cc1)c1ccc(-c2ccccc2)cc1 | -0.508 | 0.126 | 0.0604 | -2.88 (inactive) | 0.259 | 0.127 | 1.21 | 1.39 | 1.01 | 1.35
